The values that follow come from PubChem BioAssay (Tox21).

Records with an inconclusive call do not appear. Values without a mark were called inactive. Calls of active or inactive are those of the source. Calls follow the shape of the dose curve; as a rule, active = well fitted cell-killing curve with a large enough effect in the repeat runs; inconclusive = weak or mixed curves, or effect the other way; inactive = flat fitted curve, though single readings scatter.
% is scaled to controls: 0 for no effect and ±100 for the full control effect; potency is read from the fitted curve at half-maximal effect.

This experiment in a line: cAMP Responsive Elements (CRE) small molecule antagonists, cell-based qHTS assay: qHTS cell viability counter screen (AID 2060913). Also: nearly all actives have a fitted effect of over 40% in size. The conditions noted are these: CRE-bla HEK293T viability, CellTiter-Glo luminescence, 5 h; series mostly up to 92.4 µM; viability change, negative = cytotoxic: at the top concentration. From the text:
U.S. Tox21 Program National Center for Advancing Translational Sciences [NCATS] Division of Preclinical Innovation [DPI] U.S. Environmental Protection Agency [EPA] National Institutes of Environmental Health Sciences [NIEHS] National Toxicology Program [NTP] U.S. Food and Drug Administration [FDA] Tox21 Assay Overview: CREB (cyclic-AMP Responsive Element Binding Protein) is a cellular transcription factor. It binds to certain DNA sequences called cAMP Responsive Elements (CRE) and regulates the transcription of the genes. […] This cell line can be used to find agonists/antagonists of the cyclic AMP signaling pathway. The activation of the report gene under culture conditions can be detected by fluorescence intensity. This cell line has been used to screen the Tox21 10K compound library to identify agonists that induce oxidative stress. The cytotoxicity of the Tox21 compound library against the CRE-bla cell line was tested in parallel by measuring the cell viability using CellTiter-Glo assay (Promega, Madison, WI) in the same wells.
Tox21 Assay Protocol Summary: CRE-bla Hek 293T cells were suspended in assay medium (DMEM containing 10% dialyzed FBS, 0.1 mM NEAA, 1 mM sodium pyruvate and 25 mM HEPES) and dispensed at 2,000 cells/4 uL /well into 1536-well black wall/clear bottom plates using a Multidrop Combi (ThermoFisher Scientific, Waltham, MA) dispenser. After the assay plates were incubated at 37 C/5% CO2 for 18 hrs, 23 nL of compounds dissolved in DMSO, positive controls or DMSO only was transferred to the assay plate by a pintool workstation (Kalypsys, San Diego, CA), followed by addition of 1 uL of 1.25uM NKH477 (0.25 uM as final concentration) in assay medium using a Flying Reagent Dispenser (Aurora Discovery, San Diego, CA). The plates were incubated at 37 C and 5% CO2 for 3 hrs. Then 1 uL of LiveBLAzer B/G FRET substrate (Invitrogen, Carlsbad, CA) was added to each well using Bioraptr Flying Reagent Dispenser (FRD, Aurora Discovery, San Diego, CA). The plates were incubated at room temperature for 2 h, then fluorescence intensities were measured using an Envision plate reader (PerkinElmer, Shelton, CT) at Excitation 405nm, Emission 460nm and 530nm. The % activity was determined from the ratio of 460nm/530nm. For cell viability readout that measures cytotoxicity, 4 uL /well of CellTiter-Glo reagent was added into the assay plates using Bioraptr FRD. After 30 min incubation at room temperature, the luminescence intensity in the assay plates was measured using a ViewLux (PerkinElmer, Shelton, CT) plate reader.
Background: In qHTS, concentration-response curves come from the screen itself.
Regarding `N=C(N)S(=O)O`, the “viability change, negative = cytotoxic” value was -4.24%.
Still for that read-out and setting: to `CC1=C(CC(=O)O)c2cc(F)ccc2/C1=C\c1ccc(S(C)(=O)=O)cc1` belongs 12.8% [at 42.5 µM]; to `COc1cc2c(cc1OC)CN(C(=O)[C@H](C)N[C@@H](CCc1ccccc1)C(=O)O)[C@H](C(=O)O)C2`, 5.84% [at 42.5 µM]; to `C=C(C)C(=O)OCCN(CC)CC`, 0.0675%.
On the same count and under the same terms, to `O=CN1CCOCC1` belongs -6.77%; to `CCCCCCCC/C=C\CCCCCCCCN`, 5.76% [at 42.5 µM].
Take `COc1ccc(NC(C)=O)cc1`: the “viability change, negative = cytotoxic” value was 3.3%.
The same measure, in the same setting: the result for `CC(=O)OC(C)=O` reads 2.32%; that for `CCOCCn1c(C2CCN(CCc3ccc(C(C)(C)C(=O)O)cc3)CC2)nc2ccccc21`, -1.1% [at 42.5 µM].
Still for that read-out and setting: to `COc1cccc(OC)c1O` belongs 5.28%.
Turning to `O=C(NCCO[N+](=O)[O-])c1cccnc1`, the “viability change, negative = cytotoxic” value is -0.927% [at 42.5 µM].
The same measure, in the same setting: to `CCC(=O)OC(C)(C)C1CC=C(C)CC1` (stereo not given) belongs -10.6%; to `CC(O)CN(CCCN(C)C)CCCN(C)C` (stereo not given), 0.412%; to `CC(=O)OCCCc1ccccc1`, 15.5%.
For the compound `COc1cc([N+](=O)[O-])ccc1N`, the “viability change, negative = cytotoxic” value was 0.337%.
Same read-out and setting: the result for `Nc1cnn([C@@H]2O[C@H](CO)[C@@H](O)[C@H]2O)c(=O)n1` reads -15.4%.
For the compound `COc1ccc2c(c1)CCCC2=O`, the “viability change, negative = cytotoxic” value was 3.34% [at 42.5 µM].
On the same count and under the same terms, the result for `CC(C)C[C@@H]1[C@H](c2ccccc2)OC(=O)N1CCCN1CCCCCC1` reads -1.86% [at 42.5 µM].
The same measure, in the same setting: the result for `CC(=O)OC/C=C/c1ccccc1` reads 1.45%; that for `Cc1ccc(O)cn1`, 3.11%.
Same read-out and setting: to `CCCCC/C=C\C/C=C\CCCCCCCC(=O)NC(C)c1ccccc1` (stereo not given) belongs 10.6% [at 42.5 µM]; to `NC1CCN(c2nc3c(cc2F)c(=O)c(C(=O)O)cn3-c2ccc(F)cc2F)C1` (stereo not given), 0.587% [at 42.5 µM]; to `OC[C@H]1O[C@H](O[C@H]2O[C@H](CO)[C@@H](O)[C@H](O)[C@H]2O)[C@H](O)[C@@H](O)[C@@H]1O`, 0.293%.
As for `C[C@@H](Oc1ccc(CNC(=O)c2cccnc2Oc2ccc3c(c2)OCO3)c(F)c1)C(=O)O`, the Potency is 13.7 µM (active).
Take `CCCCCCCCCCCCCCCCO`: the Potency result was “inactive”.
The same measure, in the same setting: to `O=C(O)c1ccc(C(=O)O)c(C(=O)O)c1` belongs “inactive”.
As for `CC(Cc1ccc(O)c(O)c1)C(C)Cc1ccc(O)c(O)c1` (stereo not given), the “viability change, negative = cytotoxic” value was -4.49%.
With `CCCCCC1CCCC(=O)O1` (stereo not given), the “viability change, negative = cytotoxic” value is -2.52%.
On the same count and under the same terms, to `CCCCCCCCCCCl` belongs -0.29%.
The same measure, in the same setting: the result for `CCO[Si](OCC)(OCC)c1ccccc1` reads -0.692%.
On the same count and under the same terms, the result for `NCCc1cnc[nH]1` reads 3.34% [at 42.5 µM]; that for `CNC(=O)Nc1ccc(Cl)c(Cl)c1`, -5.94%.
Consider `Cc1nc(-c2ccc(Cl)cc2)oc1COC(C)(C)C(=O)O`, for which the “viability change, negative = cytotoxic” value is -3.26% [at 42.5 µM].
For `CC(=O)Oc1ccccc1C(=O)Nc1ncc([N+](=O)[O-])s1`, the Potency is 7.5 µM (active).
`N#CCCOCCC#N`: the “viability change, negative = cytotoxic” value is 14.1%.
The same measure, in the same setting: the result for `C[C@@H](O[C@H]1OCCN(Cc2n[nH]c(=O)[nH]2)[C@H]1c1ccc(F)cc1)c1cc(C(F)(F)F)cc(C(F)(F)F)c1` reads -23.3% [at 42.5 µM]; that for `CCCC(=O)OCC(COC(=O)CCC)OC(=O)CCC`, 1%.
Same read-out and setting: to `Cc1c(NC(=O)c2cccnc2)c(=O)n(-c2ccccc2)n1C` belongs 0.761% [at 42.5 µM]; to `Cc1cc(=O)oc2cc(O[C@@H]3SC[C@@H](O)[C@H](O)[C@H]3O)ccc12`, 3.24% [at 42.5 µM].
Consider `C=C(C)C(=O)OCC(CC)(COC(=O)C(=C)C)COC(=O)C(=C)C`, for which the Potency entry is “inactive”.
